High-throughput results from PubChem BioAssay.
CRFBP-R2 agonist: CRF-BP/CRF-R2 complex agonism | HEK293 CRF-R2/CRF-BP, calcium dye fluorescence (FLIPR); percent of saturating CRF peptide response | activation, % at 13.2 µM | 0.46% of 350,000 active;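 active = activation of at least 50%, plus an integration ratio under a set limit after plate pattern correction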;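 also: plate controls were neutral control wells without compound for no effect and CRF at EC100 for full effect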
MEKK2mut PB1 HTS: signal of MEK5 binding to mutant human MEKK2 PB1 domain. percent response, % at 10 µM. 0.35% of 290,000 active. bead flow cytometry, Alexa488-MEK5 binding to MEKK2 mutant; in the data active = percent response above about 24%, passing the limit was not always enough
MEKK2wt PB1 HTS: raises or lowers MEK5 binding to wildtype human MEKK2 PB1 domain; Q9Y2U5; bead flow cytometry, Alexa488-MEK5 binding to MEKK2 WT; actives lie on both sides; binding response (% of control), % at 10 µM; 1.1% of 290,000 active; AID 1531; in the data active = binding response below about 67% or above about 130%
CRFR2-BP antag: CRF-BP/CRF-R2 complex antagonism; 0.59% of 350,000 active; inhibition, % at 11.8 µM; HEK293 CRF-R2/CRF-BP, CRF-induced calcium fluorescence;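 active = inhibition of the ligand-induced calcium signal above about 50% at the single tested concentration, limit read from the data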
ABCB6 inh MLPCN: blocks the human ABCB6 transporter; Q9NP58; K562-ABCB6 porphyrin accumulation, flow cytometry, 1 h; hits give low values; fluorescence ratio to DMSO, % at 10 µM; 0.19% of 360,000 active;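 active = fluorescence ratio to DMSO below 75%, the collection mean minus 3 SD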;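 also: signal is porphyrin accumulated inside mitochondria; 100% equals median channel fluorescence of DMSO control wells; lower ratio means ABCB6 inhibition with less porphyrin fluorescence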
Target sequence (Q9NP58 whole entry, looked up): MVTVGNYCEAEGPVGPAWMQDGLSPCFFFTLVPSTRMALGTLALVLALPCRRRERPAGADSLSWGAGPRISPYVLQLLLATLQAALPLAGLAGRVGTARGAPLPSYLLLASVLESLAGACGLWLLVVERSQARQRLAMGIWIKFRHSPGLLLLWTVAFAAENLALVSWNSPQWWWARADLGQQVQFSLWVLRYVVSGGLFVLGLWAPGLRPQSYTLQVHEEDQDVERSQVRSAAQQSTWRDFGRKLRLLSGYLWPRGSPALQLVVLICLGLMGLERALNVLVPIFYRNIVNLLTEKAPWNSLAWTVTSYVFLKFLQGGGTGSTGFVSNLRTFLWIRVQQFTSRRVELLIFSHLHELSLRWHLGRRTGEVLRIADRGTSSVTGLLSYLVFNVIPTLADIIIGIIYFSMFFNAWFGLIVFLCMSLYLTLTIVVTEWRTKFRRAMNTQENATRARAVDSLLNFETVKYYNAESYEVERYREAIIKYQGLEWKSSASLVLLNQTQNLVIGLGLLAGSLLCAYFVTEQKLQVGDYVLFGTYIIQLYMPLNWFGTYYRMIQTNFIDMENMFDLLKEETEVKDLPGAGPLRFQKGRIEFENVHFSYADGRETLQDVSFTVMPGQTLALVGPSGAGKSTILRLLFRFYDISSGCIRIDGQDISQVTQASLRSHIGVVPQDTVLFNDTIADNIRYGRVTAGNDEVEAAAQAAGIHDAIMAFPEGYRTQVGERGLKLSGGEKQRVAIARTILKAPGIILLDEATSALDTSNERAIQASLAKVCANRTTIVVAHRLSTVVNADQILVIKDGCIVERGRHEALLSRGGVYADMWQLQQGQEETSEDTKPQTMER
MEKK3 PB1 HTS: modulators (inhibitors or enhancers) of MEK5 binding to human MEKK3 PB1 domain; 1.4% of 290,000 active; bead-based flow cytometry, Alexa488-MEK5 binding to MEKK3; actives lie on both sides; 0 = blocked by unlabeled MEK5, 100 = vehicle; binding response (% of control), % at 10 µM; Q99759;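 active = binding response more than 3 SD above or below the average of its plate-row segment, actives on both sides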;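 also: Alexa488 bead fluorescence after subtracting the streptavidin-only scavenger bead signal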
MEKK2wt confirm: raises or lowers MEK5 binding to wildtype human MEKK2, retest; shares compounds with MEKK3 PB1 HTS; bead flow cytometry, Alexa488-MEK5 binding to MEKK2 WT; actives lie on both sides; binding response (% of control), % at 10 µM; 2.4% of 5,900 active; in the data active = binding response below about 16% or above about 210%; inactive = in between
MEKK2mut confirm: signal of MEK5 binding to mutant human MEKK2, retest. percent response, % at 10 µM. shares compounds with MEKK3 PB1 HTS. 2% of 5,900 active. bead flow cytometry, Alexa488-MEK5 binding to MEKK2 mutant; in the data active = percent response mostly above about 71%, no sharp cut-off; inactive = mostly below about 38%;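 also: higher means compound restores mutant binding toward wildtype level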
MEKK3 confirm: MEKK3-MEK5 PB1 inhibition, single concentration confirmation; shares compounds with MEKK3 PB1 HTS; bead flow cytometry, Alexa488-MEK5 binding to MEKK3; hits give low values; binding response (% of control), % at 10 µM; 1.8% of 5,900 active;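 active = binding response below 72% of control, or above a set upper limit, though filed actives all read lower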;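 also: 100% = DMSO only wells and 0% = binding blocked by excess unlabeled MEK5; lower values mean stronger disruption of MEK5 binding to MEKK3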
* = called active by the depositor; [ ] = remark or other dose. Rows were chosen to be rich in hits. Some 2.9% of all compounds tested hit in one or more screens of this group.

CCN(CC)c1ccc(CNc2ccc3c(c2)ncn3C(C)(C)C)cc1 was read as CRFBP-R2 agonist -3, MEKK2mut PB1 HTS 16, MEKK2wt PB1 HTS 135*, CRFR2-BP antag -9, ABCB6 inh MLPCN 97, MEKK3 PB1 HTS 110, MEKK2wt confirm 134, MEKK2mut confirm 16 and MEKK3 confirm 105.
For CN(C1CCCCC1)S(=O)(=O)c1ccc(S(=O)(=O)N2CCN(C(=O)c3ccccc3F)CC2)cc1 the results were CRFBP-R2 agonist 1, MEKK2mut PB1 HTS 9, MEKK2wt PB1 HTS 133, CRFR2-BP antag -2, ABCB6 inh MLPCN 100, MEKK3 PB1 HTS 144*, MEKK2wt confirm 106, MEKK2mut confirm 4 and MEKK3 confirm 106.
Screening COc1ccc(Cl)cc1NC(=O)NC(C)C returned CRFBP-R2 agonist -3, MEKK2mut PB1 HTS -13, MEKK2wt PB1 HTS 54, CRFR2-BP antag 27, ABCB6 inh MLPCN 107, MEKK3 PB1 HTS 47*[inhibitor], MEKK2wt confirm 100, MEKK2mut confirm -4 and MEKK3 confirm 102.
`COCCNC(=O)Cn1c(=O)n(Cc2ccc(C(=O)NCCc3ccc(OC)c(OC)c3)cc2)c(=O)c2ccccc21` gave CRFBP-R2 agonist -1, MEKK2mut PB1 HTS -18, MEKK2wt PB1 HTS 45*[inhibitor], CRFR2-BP antag -11, ABCB6 inh MLPCN 90, MEKK3 PB1 HTS 37*[inhibitor], MEKK2wt confirm 102, MEKK2mut confirm 4 and MEKK3 confirm 103.
O=C1c2ccccc2C(O)(c2ccccc2)N1C1CC1 (stereo not given) was read as CRFBP-R2 agonist 0, MEKK2mut PB1 HTS 4, MEKK2wt PB1 HTS 102, CRFR2-BP antag 8, ABCB6 inh MLPCN 99 and MEKK3 PB1 HTS 98.
O=c1c(Cl)c(Nc2cccc(Cl)c2)cnn1-c1nc2ccccc2s1 was read as CRFBP-R2 agonist 1, MEKK2mut PB1 HTS -3, MEKK2wt PB1 HTS 91, CRFR2-BP antag -27, ABCB6 inh MLPCN 100 and MEKK3 PB1 HTS 98.
CCN(C(=O)CSc1ncccc1C(=O)OC(C)C)c1cccc(C)c1 was read as CRFBP-R2 agonist -3, MEKK2mut PB1 HTS -26, MEKK2wt PB1 HTS -3.0*[inhibitor], CRFR2-BP antag 16, ABCB6 inh MLPCN 101, MEKK3 PB1 HTS 0.0*[inhibitor], MEKK2wt confirm 104, MEKK2mut confirm 6 and MEKK3 confirm 107.
Screening COc1cccc(CNC(=O)CN2C(=O)c3ccccc3S2(=O)=O)c1 returned CRFBP-R2 agonist -2, CRFR2-BP antag 6 and ABCB6 inh MLPCN 100.
Cc1nn(C)cc1-c1cc(C(=O)O)c2ccccc2n1 was read as CRFBP-R2 agonist 1, MEKK2mut PB1 HTS -3, MEKK2wt PB1 HTS 23*[inhibitor], CRFR2-BP antag -39, ABCB6 inh MLPCN 93, MEKK3 PB1 HTS 65*[inhibitor], MEKK2wt confirm 95, MEKK2mut confirm -3 and MEKK3 confirm 97.
Screening COC(=O)NC1CC2C=CC1C1C=CC21 (stereo not given) returned CRFBP-R2 agonist 4, CRFR2-BP antag 18 and ABCB6 inh MLPCN 104.
`CCCSc1nc2sc3c(c2c(=O)[nH]1)CCN(Cc1ccccc1)C3` gave CRFBP-R2 agonist 44, MEKK2mut PB1 HTS 14, MEKK2wt PB1 HTS 115, CRFR2-BP antag -14, ABCB6 inh MLPCN 104 and MEKK3 PB1 HTS 113.
